# Test results from PubChem BioAssay (NCI).
# This is part of a sample that, as a whole, favours compounds with a hit. Of some 83,000 tested, about 20% had one in any assay.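 Step 1: grow cells in 96-well plates. Step 2: add test compound at a single concentration. Step 3: incubate 48 h. Step 4: record percent growth.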 Unmarked numbers belong to inactive results. Calls of active or inactive are those of the source. The calls were made as follows: active = growth percent below 10; inactive = the rest.
# Legend:
# Test in all cases: NCI-60 one-dose screen, 48 h (100 = growth as untreated, 0 = no growth, -100 = all killed)
# Conditions in all cases: 10 µM unless noted
# NCI-H23 lung = system: NCI-H23 lung
# HOP-62 NSCLC = system: HOP-62 NSCLC
# NCI-H460 lung = system: NCI-H460 lung
# HOP-92 NSCLC = system: HOP-92 NSCLC
# NCI-H522 lung = system: NCI-H522 lung
# A549/ATCC NSCLC = system: A549/ATCC NSCLC
# 786-0 renal = system: 786-0 renal
# DU-145 prostate = system: DU-145 prostate
# K-562 leukemia = system: K-562 leukemia
# MALME-3M melanoma = system: MALME-3M melanoma
# MDA-MB-231 breast = system: MDA-MB-231 breast
# RXF 393 renal = system: RXF 393 renal
# SF-268 CNS = system: SF-268 CNS
# SF-295 CNS = system: SF-295 CNS
# SF-539 CNS = system: SF-539 CNS
# UACC-257 melanoma = system: UACC-257 melanoma
# M14 melanoma = system: M14 melanoma
# HCT-15 colon = system: HCT-15 colon
# COLO 205 colon = system: COLO 205 colon
Compound,growth (NCI-H23 lung),growth (HOP-62 NSCLC),growth (NCI-H460 lung),growth (HOP-92 NSCLC),growth (NCI-H522 lung),growth (A549/ATCC NSCLC),growth (786-0 renal),growth (DU-145 prostate),growth (K-562 leukemia),growth (MALME-3M melanoma),growth (MDA-MB-231 breast),growth (RXF 393 renal),growth (SF-268 CNS),growth (SF-295 CNS),growth (SF-539 CNS),growth (UACC-257 melanoma),growth (M14 melanoma),growth (HCT-15 colon),growth (COLO 205 colon)
O=S(=O)(Nc1ncccn1)c1ccc(NC2Nc3nc4ccccc4nc3S2)cc1 (stereo not given),97%,99.6%,103%,105%,94.5%,95.8%,100%,105%,98.2%,96.1%,99.3%,109%,97.9%,99.5%,95.5%,94%,95.5%,96.9%,–
CN1C(=O)N(C)C2Nn3c(s/c(=C\c4ccc(Cl)cc4Cl)c3=O)=NC21 (stereo not given),61.8%,73.2%,30.8%,89.5%,55.3%,51.4%,68.5%,30.3%,19.5%,72.5%,55.9%,39.7%,61.1%,32.4%,36%,84.5%,21%,43.8%,22%
O=C(/C=C/c1ccccn1)c1ccc(OCc2nnc(-c3ccc(Cl)cc3)o2)cc1,70%,44.6%,42.4%,105%,63.7%,34.1%,-49.9% (active),23.8%,-28.1% (active),60.4%,33.4%,-71.7% (active),28.6%,–,-4.02% (active),56.5%,31.1%,18.9%,-40.1% (active)
COc1cc(NC(=O)CCSc2nc3ccccc3c(=O)n2CCc2ccccn2)cc(OC)c1OC,88.3%,85.7%,83.5%,89.1%,25%,84%,84.3%,103%,94.8%,59%,80.2%,75.2%,80.8%,88.4%,73.7%,93.2%,103%,96.4%,115%
O=c1c2cccc(F)c2sc2c(N3CCNCC3)nc3ccccc3c12,51%,37.2%,-77.2% (active),35.3%,48.6%,21.8%,37%,22.3%,-42.1% (active),53.5%,34.6%,42.4%,41.4%,74.6%,48.9%,8.99% (active),-27.4% (active),5.87% (active),–
O=C(Nc1ccccc1O)c1ccc(Oc2cccc(C(=O)Nc3ccccc3O)c2)cc1,25.5%,6.43% (active),1.59% (active),31.4%,-16% (active),7.58% (active),3.76% (active),12.1%,-29.1% (active),13.6%,32%,26.6%,0.105% (active),-28.5% (active),7.4% (active),10.4%,-44.5% (active),32.2%,93.4%
COc1cccc(/C(C#N)=C/c2nc3c(N4CCOCC4)nc(Cl)nc3n2C)c1,25.6%,35.2%,17.4%,-66.3% (active),-64.7% (active),29.2%,-69.4% (active),-77.6% (active),0.802% (active),-45.2% (active),-68.9% (active),-84.9% (active),-24.4% (active),85.7%,-20.2% (active),-57.6% (active),-54.3% (active),-46.4% (active),–
O=C(Nc1ccc(Cl)cc1)N1CCN(c2ccc3nncn3n2)CC1,77.2%,-11.4% (active),-27.3% (active),-21.8% (active),-45.1% (active),-12% (active),-85.9% (active),36%,-61.1% (active),-86.8% (active),-55.5% (active),-81.2% (active),-48.1% (active),-87.2% (active),-86.7% (active),-68.9% (active),-87.1% (active),0.448% (active),-81.2% (active)
O=C(CCc1nnc2sc(COc3ccccc3)nn12)c1nc2ncccc2[nH]1,85.4%,90.7%,93.3%,93.6%,79.4%,–,108%,106%,107%,91.4%,91.8%,98.4%,96%,103%,100%,98.9%,95.6%,100%,107%
CCN1C(=O)N(CC)C2C1NN=c1s/c(=C3\C(=O)N(C(C)C)c4ccccc43)c(=O)n12 (stereo not given),28.8%,38.7%,5.6% (active),54%,-3.38% (active),16.5%,30.6%,3.71% (active),7.46% (active),64.6%,11.3%,35.5%,25.2%,5.01% (active),-13.2% (active),57.1%,18.9%,12.4%,-16% (active)
O=c1c2cc(F)ccc2sc2c(NCCCNCCO)nc3ccc(Cl)cc3c12,81.6%,61%,-53.8% (active),36.8%,49.1%,57.7%,58.8%,37.7%,-25.8% (active),106%,22.5%,61.1%,47.9%,91.3%,84.8%,97.9%,33.4%,51.2%,3.05% (active)
COc1cc(/C=C2\CN(C)C/C(=C\c3cc(CN4CCOCC4)c(O)c(OC)c3)C2=O)cc(CN2CCOCC2)c1O,37.3%,68.9%,15.2%,93.2%,41%,56.8%,76.6%,28.5%,29.1%,65.6%,69.5%,78%,56.9%,77.1%,34.8%,71.2%,66.4%,64.8%,45.2%
COc1ccc(C2c3ccc4ccccc4c3Oc3ncn(CCCn4ccnc4)c(=N)c32)cc1OC (stereo not given),60.6%,73.4%,55.8%,24.3%,–,55.3%,68.4%,79%,15.6%,–,69.2%,73.2%,89.5%,-7.39% (active),67.8%,72.4%,49.6%,68.5%,53.4%
O=c1c2cc(F)cc(Cl)c2sc2c(Cl)nc3ccccc3c12,90.5%,89.4%,100%,99.3%,77%,111%,110%,109%,110%,88.9%,84%,100%,98.5%,101%,97%,114%,99.5%,103%,–
Nc1nc(-c2ccccc2Br)nn1-c1nc2ccccc2s1,98%,105%,100%,99.6%,85.6%,98.4%,104%,110%,94.8%,105%,101%,104%,97.4%,102%,99.6%,89%,98.3%,97.2%,110%
CCn1c(Cc2ccccc2Nc2c(Cl)cccc2Cl)nnc1SCC(=O)NN1C(=O)/C(=C/c2cccc(OC)c2OC)SC1=S,98.4%,98.6%,103%,96.9%,86.8%,96.3%,104%,105%,89.7%,97.1%,102%,112%,96.1%,95%,101%,101%,103%,99.8%,112%
O=C(O)CCC(=O)c1ccc(C2CCCCCC2)cc1,97.9%,98.8%,107%,99.7%,87.5%,99.6%,95.8%,108%,90.2%,91.5%,109%,115%,97.5%,97.4%,97.1%,94.6%,102%,105%,104%
